Results: PubChem BioAssay (NCATS)
Records with an inconclusive call do not appear. A number with no mark means an inactive call. The source made the active and inactive calls. Unless noted, calls come from the whole dose curve.

Target: Protein phosphatase 1D (Homo sapiens) (UniProt O15297)
Experiment: Rhodamine-PBP qHTS Assay for Modulators of WT P53-Induced Phosphatase 1 (WIP1) (AID 1347425; active = well fitted curve in the direction sought with a large enough effect; note: % of control where 0% means no effect)
Details: recombinant WIP1, Rhodamine-PBP phosphate fluorescence, real-time; series mostly up to 57.5 µM; activity change, negative = inhibition: at the top concentration
In short: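 Steps: enzyme with Rh-PBP sensor and compounds, room-temperature incubation of 1 hr, baseline read, addition of VEPPL-pS-QETFS (10 uM final), kinetic fluorescence reads at 525/598 nm. Activity equals final minus baseline signal.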

Chain of Protein phosphatase 1D (Homo sapiens) (O15297 whole entry, looked up): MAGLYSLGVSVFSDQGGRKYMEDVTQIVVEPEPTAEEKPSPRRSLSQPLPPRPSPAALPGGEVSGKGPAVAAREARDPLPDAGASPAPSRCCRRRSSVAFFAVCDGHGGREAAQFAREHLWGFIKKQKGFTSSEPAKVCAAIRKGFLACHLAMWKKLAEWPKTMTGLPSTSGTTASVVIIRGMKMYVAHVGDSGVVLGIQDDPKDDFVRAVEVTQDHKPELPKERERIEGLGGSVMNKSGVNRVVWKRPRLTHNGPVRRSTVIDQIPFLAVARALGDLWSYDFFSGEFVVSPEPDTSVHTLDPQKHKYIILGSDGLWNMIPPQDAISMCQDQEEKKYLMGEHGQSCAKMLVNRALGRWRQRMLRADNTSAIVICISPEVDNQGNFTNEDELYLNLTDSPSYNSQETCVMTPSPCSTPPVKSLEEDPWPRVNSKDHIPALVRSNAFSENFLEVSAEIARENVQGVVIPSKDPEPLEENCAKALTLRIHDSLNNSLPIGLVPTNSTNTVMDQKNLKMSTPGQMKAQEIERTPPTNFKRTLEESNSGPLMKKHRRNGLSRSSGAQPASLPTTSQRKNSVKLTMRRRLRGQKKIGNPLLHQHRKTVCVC

Which “activity change, negative = inhibition” value does the source give for C=CC[C@]1(O)CC[C@H]2[C@@H]3CCC4=CC(=O)CCC4=C3C=C[C@@]21C here?
The value was -2.94%.

With C#C[C@]1(O)C=C[C@H]2[C@@H]3CCC4=CC(=O)CC[C@@H]4[C@H]3CC[C@@]21CC as the compound, how does the “activity change, negative = inhibition” value read?
The value was 10.2%.

Which “activity change, negative = inhibition” value does the source give for O=C(NC(=O)c1c(F)cccc1F)Nc1cc(Cl)c(OC(F)(F)C(F)C(F)(F)F)cc1Cl (stereo unspecified) here?
Its value is -3.32%.

For CC(C(O)c1ccccc1)N(C)C/C=C/c1ccccc1 (stereo unspecified), which “activity change, negative = inhibition” value is on record?
Its value is 16.3%.

System: not listed separately
Experiment: Primary qHTS for inhibitors of SARS-S pseudo-typed particle cell entry (AID 1479145); note: nearly all actives have a fitted effect of over 45% in size; note: potency is the fitted concentration of half-maximal effect; for activity change, negative = inhibition: % is set by controls: 0 for no effect and ±100 for the full control effect
Details: SARS-S pseudotyped particle cell entry, luciferase reporter; series mostly up to 57.1 µM; activity change, negative = inhibition: at the top concentration; outcome: at the top concentration

Which “activity change, negative = inhibition” value does the source give for [O-][n+]1ccccc1SSc1cccc[n+]1[O-] here?
The value was -97.5% [at 26.4 µM].

For Oc1c(Cl)cc(Cl)c2cccnc12, which “activity change, negative = inhibition” value is on record?
Its value is -24.5%.

Which “outcome” value does the source give for C[C@H](N)[C@H](O)c1cccc(O)c1 here?
Its value is “inactive”.

With NC(=O)CC[C@@H](N)C(=O)O as the compound, how does the “outcome” value read?
Its value is “inactive”.

Which “outcome” value does the source give for CC(=O)/C=C/C=C1/C2CCC(C2)C1(C)C (stereo unspecified) here?
The value was “inactive”.

Which “outcome” value does the source give for NCCc1cnc[nH]1 here?
Its value is “inactive”.

For Nc1ccc(C(=O)NCC(=O)O)cc1, which “outcome” value is on record?
Its value is “inactive”.

With COC(=O)Nc1nc2ccc(S(=O)c3ccccc3)cc2[nH]1 (stereo unspecified) as the compound, how does the “outcome” value read?
Its value is “inactive”.

For Cc1ncc(CSSCc2cnc(C)c(O)c2CO)c(CO)c1O, which “activity change, negative = inhibition” value is on record?
Its value is -19.9%.

Which Potency does the source give for Nc1ccc2cc3ccc(N)cc3nc2c1 here?
Its Potency is 14.1 µM (active).

With CC(C)(C)NCC(O)COc1cccc2c1CCC(=O)N2 (stereo unspecified) as the compound, how does the “outcome” value read?
The value was “inactive”.

With CCN[C@H]1C[C@H](C)S(=O)(=O)c2sc(S(N)(=O)=O)cc21 as the compound, how does the “outcome” value read?
The value was “inactive”.

For COc1ccc(CN(CCN(C)C)c2ccccn2)cc1, which “activity change, negative = inhibition” value is on record?
Its value is -6.21%.

Which “activity change, negative = inhibition” value does the source give for c1ccc(CN(CC2=NCCN2)c2ccccc2)cc1 here?
Its value is -13.5%.

For CCCCCCCCCCCCCCCC[N+](C)(C)Cc1ccccc1, which Potency is on record?
The Potency was 7.94 µM (active).

Which “activity change, negative = inhibition” value does the source give for C[C@H](N)C(=O)N[C@@H](C)C(=O)NC1[C@H]2CN(c3nc4c(cc3F)c(=O)c(C(=O)O)cn4-c3ccc(F)cc3F)C[C@@H]12 (stereo partly specified) here?
The value was -22.3%.

For O=C(O)COC(=O)Cc1ccccc1Nc1c(Cl)cccc1Cl, which “activity change, negative = inhibition” value is on record?
Its value is -17.3%.

Which “activity change, negative = inhibition” value does the source give for CC(=O)Oc1ccc(C(=C2CCCCC2)c2ccc(OC(C)=O)cc2)cc1 here?
The value was 4.46%.

For CCCCCCCCCCCCCCCCCCNC(=O)OC1CCN(C(=O)OC[C@H](COC(=O)N(Cc2cccc[n+]2CC)C(=O)c2ccccc2OC)OC)CC1, which Potency is on record?
Its Potency is 25.1 µM (active).

For C[C@H]1C[C@H]2[C@@H]3CCC4=CC(=O)C=C[C@]4(C)[C@H]3C(=O)C[C@]2(C)[C@@]1(O)C(=O)CO, which “outcome” value is on record?
Its value is “inactive”.

Which “outcome” value does the source give for Cc1ccc(=O)n(-c2ccccc2)c1 here?
The value was “inactive”.

With CC(=O)N[C@H]1[C@H]([C@H](O)[C@H](O)CO)OC(C(=O)O)=C[C@@H]1N=C(N)N as the compound, how does the “activity change, negative = inhibition” value read?
Its value is -20.6%.

Which Potency does the source give for CC(=O)Oc1ccc(C(c2ccc(OC(C)=O)cc2)c2ccccn2)cc1 here?
Its Potency is 1.41 µM (active).

Which Potency does the source give for C[C@H]1O[C@@H](O[C@H]2CC[C@@]3(C)[C@H](CC[C@@H]4[C@@H]3C[C@@H](O)[C@]3(C)[C@@H](C5=CC(=O)OC5)CC[C@]43O)C2)C[C@H](O)[C@@H]1O[C@H]1C[C@H](O)[C@H](O[C@H]2C[C@H](O)[C@H](O[C@@H]3O[C@H](CO)[C@@H](O)[C@H](O)[C@H]3O)[C@@H](C)O2)[C@@H](C)O1 here?
Its Potency is 0.891 µM (active).

With CCOC(=O)n1ccn(C)c1=S as the compound, how does the “outcome” value read?
The value was “inactive”.

With Cc1[nH]c(=O)c(C#N)cc1-c1ccc2nccn2c1 as the compound, how does the “outcome” value read?
The value was “inactive”.

For CCOC(=O)C(C)(C)Oc1ccc(Cl)cc1, which “activity change, negative = inhibition” value is on record?
Its value is -7.41%.

For O=c1[nH]cnc2c1ncn2[C@@H]1O[C@H](CO)[C@@H](O)[C@H]1O, which “outcome” value is on record?
Its value is “inactive”.

For CCCCCCCCCCCCCCCC[n+]1ccccc1, which Potency is on record?
Its Potency is 3.16 µM (active).

Which “activity change, negative = inhibition” value does the source give for O=C(CCCCC(=O)Nc1c(I)cc(I)c(C(=O)O)c1I)Nc1c(I)cc(I)c(C(=O)O)c1I here?
The value was -12.8%.

With CC(O)COc1ccccc1 (stereo unspecified) as the compound, how does the “outcome” value read?
Its value is “inactive”.

Which “outcome” value does the source give for CC(C)NCC(O)COc1ccc(COCCOC(C)C)cc1 (stereo unspecified) here?
Its value is “inactive”.

Which Potency does the source give for C[C@@]12C(=O)OC(=O)[C@]1(C)C1CCC2O1 here?
Its Potency is 14.1 µM (active).

System: not listed separately
Experiment: Primary qHTS for Huh7 cytotoxicity: counterscreen for inhibitors of MERS-S pseudotyped particle cell entry (AID 1479147); note: potency is the fitted concentration of half-maximal effect; for activity change, negative = cytotoxicity: % is set by controls: 0 for no effect and ±100 for the full control effect
Details: cell viability read-out; series mostly up to 57.1 µM; activity change, negative = cytotoxicity: at the top concentration; outcome: at the top concentration

For C=CC[C@]1(O)CC[C@H]2[C@@H]3CCC4=CC(=O)CCC4=C3C=C[C@@]21C, which “outcome” value is on record?
The value was “inactive”.

Which “outcome” value does the source give for C[C@H](N)[C@H](O)c1cccc(O)c1 here?
The value was “inactive”.

With NC(=O)CC[C@@H](N)C(=O)O as the compound, how does the “outcome” value read?
The value was “inactive”.

Which “outcome” value does the source give for CC(=O)/C=C/C=C1/C2CCC(C2)C1(C)C (stereo unspecified) here?
Its value is “inactive”.

With NCCc1cnc[nH]1 as the compound, how does the “outcome” value read?
Its value is “inactive”.

Which “outcome” value does the source give for Nc1ccc(C(=O)NCC(=O)O)cc1 here?
The value was “inactive”.

With COC(=O)Nc1nc2ccc(S(=O)c3ccccc3)cc2[nH]1 (stereo unspecified) as the compound, how does the “activity change, negative = cytotoxicity” value read?
Its value is -11.7%.

For Cc1ncc(CSSCc2cnc(C)c(O)c2CO)c(CO)c1O, which “outcome” value is on record?
The value was “inactive”.

For CC(C)(C)NCC(O)COc1cccc2c1CCC(=O)N2 (stereo unspecified), which “outcome” value is on record?
Its value is “inactive”.

With CCN[C@H]1C[C@H](C)S(=O)(=O)c2sc(S(N)(=O)=O)cc21 as the compound, how does the “activity change, negative = cytotoxicity” value read?
The value was -0.648%.

With COc1ccc(CN(CCN(C)C)c2ccccn2)cc1 as the compound, how does the “outcome” value read?
Its value is “inactive”.

For c1ccc(CN(CC2=NCCN2)c2ccccc2)cc1, which “outcome” value is on record?
The value was “inactive”.

With CCCCCCCCCCCCCCCC[N+](C)(C)Cc1ccccc1 as the compound, how does the “activity change, negative = cytotoxicity” value read?
Its value is -20.8%.

Which “outcome” value does the source give for C#C[C@]1(O)C=C[C@H]2[C@@H]3CCC4=CC(=O)CC[C@@H]4[C@H]3CC[C@@]21CC here?
Its value is “inactive”.

For C[C@H](N)C(=O)N[C@@H](C)C(=O)NC1[C@H]2CN(c3nc4c(cc3F)c(=O)c(C(=O)O)cn4-c3ccc(F)cc3F)C[C@@H]12 (stereo partly specified), which “activity change, negative = cytotoxicity” value is on record?
The value was -15.1%.

With O=C(O)COC(=O)Cc1ccccc1Nc1c(Cl)cccc1Cl as the compound, how does the “outcome” value read?
Its value is “inactive”.

For CC(=O)Oc1ccc(C(=C2CCCCC2)c2ccc(OC(C)=O)cc2)cc1, which “outcome” value is on record?
Its value is “inactive”.

With CCCCCCCCCCCCCCCCCCNC(=O)OC1CCN(C(=O)OC[C@H](COC(=O)N(Cc2cccc[n+]2CC)C(=O)c2ccccc2OC)OC)CC1 as the compound, how does the “activity change, negative = cytotoxicity” value read?
Its value is -21.1%.

For C[C@H]1C[C@H]2[C@@H]3CCC4=CC(=O)C=C[C@]4(C)[C@H]3C(=O)C[C@]2(C)[C@@]1(O)C(=O)CO, which “activity change, negative = cytotoxicity” value is on record?
Its value is -12.8%.

For Cc1ccc(=O)n(-c2ccccc2)c1, which “activity change, negative = cytotoxicity” value is on record?
Its value is 1.39%.

For CC(=O)N[C@H]1[C@H]([C@H](O)[C@H](O)CO)OC(C(=O)O)=C[C@@H]1N=C(N)N, which “outcome” value is on record?
The value was “inactive”.

With CC(=O)Oc1ccc(C(c2ccc(OC(C)=O)cc2)c2ccccn2)cc1 as the compound, how does the “activity change, negative = cytotoxicity” value read?
Its value is -0.647%.

With C[C@H]1O[C@@H](O[C@H]2CC[C@@]3(C)[C@H](CC[C@@H]4[C@@H]3C[C@@H](O)[C@]3(C)[C@@H](C5=CC(=O)OC5)CC[C@]43O)C2)C[C@H](O)[C@@H]1O[C@H]1C[C@H](O)[C@H](O[C@H]2C[C@H](O)[C@H](O[C@@H]3O[C@H](CO)[C@@H](O)[C@H](O)[C@H]3O)[C@@H](C)O2)[C@@H](C)O1 as the compound, how does the Potency read?
Its Potency is 1 µM (active).

Which “outcome” value does the source give for O=C(NC(=O)c1c(F)cccc1F)Nc1cc(Cl)c(OC(F)(F)C(F)C(F)(F)F)cc1Cl (stereo unspecified) here?
The value was “inactive”.

With CCOC(=O)n1ccn(C)c1=S as the compound, how does the “activity change, negative = cytotoxicity” value read?
The value was -10.3%.

Which “outcome” value does the source give for Cc1[nH]c(=O)c(C#N)cc1-c1ccc2nccn2c1 here?
The value was “inactive”.

For CCOC(=O)C(C)(C)Oc1ccc(Cl)cc1, which “outcome” value is on record?
The value was “inactive”.

Which “activity change, negative = cytotoxicity” value does the source give for O=c1[nH]cnc2c1ncn2[C@@H]1O[C@H](CO)[C@@H](O)[C@H]1O here?
The value was 3.39%.

Which Potency does the source give for CCCCCCCCCCCCCCCC[n+]1ccccc1 here?
The Potency was 11.2 µM (active).

With O=C(CCCCC(=O)Nc1c(I)cc(I)c(C(=O)O)c1I)Nc1c(I)cc(I)c(C(=O)O)c1I as the compound, how does the “activity change, negative = cytotoxicity” value read?
The value was 3.55%.

Which “outcome” value does the source give for CC(C(O)c1ccccc1)N(C)C/C=C/c1ccccc1 (stereo unspecified) here?
Its value is “inactive”.

For CC(O)COc1ccccc1 (stereo unspecified), which “outcome” value is on record?
The value was “inactive”.

Which “outcome” value does the source give for CC(C)NCC(O)COc1ccc(COCCOC(C)C)cc1 (stereo unspecified) here?
The value was “inactive”.

Which Potency does the source give for C[C@@]12C(=O)OC(=O)[C@]1(C)C1CCC2O1 here?
Its Potency is 22.4 µM (active).
